Reference: PubChem BioAssay (NCATS)
Results filed as inconclusive are left out. Active and inactive are the calls of the source. Calls follow the shape of the dose curve; as a rule, active = well fitted curve in the direction sought with a large enough effect; inconclusive = small, poorly fitted or top-dose-only effect, or another doubt; inactive = no such curve, though single readings can be large; an effect the other way counts as inactive or inconclusive.

Key:
[1] = Quantitative High-Throughput drug screen in 47 multiple myeloma cell lines against the NCATS MIPE library collection: KMS26_JCRB cell viability assay (AID 1918975); also: nearly all actives have a fitted effect of over 45% in size
Summary of the method: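 Steps: seed 500 cells per well; pin-transfer MIPE 4.0 library; incubate 48 h at 37C, 5% CO2, humidified; add CellTiter-Glo, 5 min room temperature; read luminescence.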

[2] = Quantitative High-Throughput drug screen in 47 multiple myeloma cell lines against the NCATS MIPE library collection: NCIH929_DSMZ cell viability assay (AID 1918978); also: nearly all actives have a fitted effect of over 35% in size
Summary of the method: (§1)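 Myeloma cells (500/well) treated with MIPE 4.0 compounds for 48 h at 37 °C, 5% CO2. Viability read as ATP via CellTiter-Glo luminescence after 5 min at RT; DMSO-only wells = 100%, media-only = 0% viability.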

[3] = Quantitative High-Throughput drug screen in 47 multiple myeloma cell lines against the NCATS MIPE library collection: OCIMY1_PLB cell viability assay (AID 1918979); also: nearly all actives have a fitted effect of over 35% in size
Summary of the method: as §1

[4] = Quantitative High-Throughput drug screen in 47 multiple myeloma cell lines against the NCATS MIPE library collection: LP1_DSMZ cell viability assay (AID 1918982); also: nearly all actives have a fitted effect of over 35% in size
Summary of the method: as §1

[5] = Quantitative High-Throughput drug screen in 47 multiple myeloma cell lines against the NCATS MIPE library collection: KMS28PE_JCRB cell viability assay (AID 1918983); also: nearly all actives have a fitted effect of over 35% in size
Summary of the method: as §1

[6] = Quantitative High-Throughput drug screen in 47 multiple myeloma cell lines against the NCATS MIPE library collection: KMS34_JCRB cell viability assay (AID 1918985); also: nearly all actives have a fitted effect of over 40% in size
Summary of the method: as §1

[7] = Quantitative High-Throughput drug screen in 47 multiple myeloma cell lines against the NCATS MIPE library collection: U266_ATCC cell viability assay (AID 1919864); also: nearly all actives have a fitted effect of over 35% in size
Summary of the method: as §1

[8] = Quantitative High-Throughput drug screen in 47 multiple myeloma cell lines against the NCATS MIPE library collection: MMM1_PLB cell viability assay (AID 1918976); also: nearly all actives have a fitted effect of over 35% in size
Summary of the method: as §1

[9] = Quantitative High-Throughput drug screen in 47 multiple myeloma cell lines against the NCATS MIPE library collection: MM1S_ATCC cell viability assay (AID 1918980); also: nearly all actives have a fitted effect of over 45% in size
Summary of the method: as §1

[10] = Quantitative High-Throughput drug screen in 47 multiple myeloma cell lines against the NCATS MIPE library collection: OCIMY7_PLB cell viability assay (AID 1918987); also: nearly all actives have a fitted effect of over 65% in size
Summary of the method: as §1

[11] = Quantitative High-Throughput drug screen in 47 multiple myeloma cell lines against the NCATS MIPE library collection: OPM1_PLB cell viability assay (AID 1918989); also: nearly all actives have a fitted effect of over 40% in size
Summary of the method: as §1

[12] = Quantitative High-Throughput drug screen in 47 multiple myeloma cell lines against the NCATS MIPE library collection: XG6_PLB cell viability assay (AID 1919865); also: nearly all actives have a fitted effect of over 40% in size
Summary of the method: as §1

[13] = Quantitative High-Throughput drug screen in 47 multiple myeloma cell lines against the NCATS MIPE library collection: MOLP8_DSMZ cell viability assay (AID 1918977); also: nearly all actives have a fitted effect of over 45% in size
Summary of the method: as §1

[14] = Quantitative High-Throughput drug screen in 47 multiple myeloma cell lines against the NCATS MIPE library collection: OCIMY5_PLB cell viability assay (AID 1918988); also: nearly all actives have a fitted effect of over 65% in size
Summary of the method: as §1

[15] = Quantitative High-Throughput drug screen in 47 multiple myeloma cell lines against the NCATS MIPE library collection: SKMM1_PLB cell viability assay (AID 1919863); settings: SKMM1 myeloma viability, CellTiter-Glo ATP, 48 h; viability: hits give low values; also: nearly all actives have a fitted effect of over 35% in size
Summary of the method: as §1

[16] = Quantitative High-Throughput drug screen in 47 multiple myeloma cell lines against the NCATS MIPE library collection: XG1_PLB cell viability assay (AID 1919866); also: nearly all actives have a fitted effect of over 35% in size
Summary of the method: as §1

[17] = Quantitative High-Throughput drug screen in 47 multiple myeloma cell lines against the NCATS MIPE library collection: VP6_DJ cell viability assay (AID 1919867); also: nearly all actives have a fitted effect of over 40% in size
Summary of the method: as §1

[18] = Quantitative High-Throughput drug screen in 47 multiple myeloma cell lines against the NCATS MIPE library collection: L363_DSMZ cell viability assay (AID 1918984); also: nearly all actives have a fitted effect of over 40% in size
Summary of the method: as §1

[19] = Quantitative High-Throughput drug screen in 47 multiple myeloma cell lines against the NCATS MIPE library collection: MM1R_ATCC cell viability assay (AID 1918981); also: nearly all actives have a fitted effect of over 35% in size
Summary of the method: as §1

[20] = Quantitative High-Throughput drug screen in 47 multiple myeloma cell lines against the NCATS MIPE library collection: UTMC2_PLB cell viability assay (AID 1919868); settings: CellTiter-Glo ATP luminescence, 48 h; viability (% of DMSO control): at 45.8 µM (top of the series); also: nearly all actives have a fitted effect of over 55% in size
Summary of the method: as §1
Potency is read from the fitted curve at half-maximal effect.

COCCNCCCn1c(C(=O)CF)c(-c2ccc(C)cc2)c2c(N)ncnc21
active: Potency [4] 7.43 µM | Potency [6] 16.6 µM
inactive: Potency [1] | Potency [2] | Potency [3] | Potency [5] | Potency [7]

NNCCc1ccccc1
active: Potency [8] 5.9 µM | Potency [9] 5.9 µM | Potency [7] 8.33 µM
inactive: Potency [2] | Potency [3] | Potency [10] | Potency [11] | Potency [12]

N#CC[C@H](C1CCCC1)n1cc(-c2ncnc3[nH]ccc23)cn1
inactive: Potency [13] | Potency [2] | Potency [3]
active: Potency [8] 16.6 µM | Potency [9] 4.18 µM | Potency [10] 18.7 µM | Potency [14] 20.9 µM | Potency [11] 6.62 µM | Potency [15] 6.62 µM | Potency [7] 18.7 µM

CC1(C)Cc2c(-c3ccccc3)c(-c3ccc(Cl)cc3)c(CC(=O)O)n2C1
active: Potency [8] 20.9 µM | Potency [13] 20.9 µM | Potency [3] 23.5 µM | Potency [15] 20.9 µM | Potency [7] 18.7 µM | Potency [12] 18.7 µM | Potency [16] 14.8 µM | Potency [17] 14.8 µM

O=C1CCc2cc(OCCCCc3nnnn3C3CCCCC3)ccc2N1
inactive: Potency [1] | Potency [3] | Potency [4] | Potency [18] | Potency [11] | Potency [7] | Potency [17]

COc1cc(Oc2ccnc3cc(OC)c(OC)cc23)ccc1NC(=O)NC(C)c1nccs1 (stereo not given)
active: Potency [8] 16.6 µM | Potency [19] 18.7 µM | Potency [14] 16.6 µM | Potency [11] 20.9 µM
inactive: Potency [13] | Potency [2] | Potency [7] | Potency [20]

CN1CCN(CCCN2c3ccccc3Sc3ccc(C(F)(F)F)cc32)CC1
active: Potency [2] 2.09 µM | Potency [9] 1.05 µM | Potency [10] 5.9 µM | Potency [11] 26.4 µM | Potency [7] 1.66 µM | Potency [12] 1.05 µM | Potency [16] 1.18 µM | Potency [17] 2.09 µM
inactive: Potency [1] | Potency [3] | Potency [4] | Potency [6] | Potency [14] | viability [15] 123%

CCOc1cc(N2CCC(O)CC2)ccc1Nc1ncc2c(n1)N(C)c1ccccc1C(=O)N2C
active: Potency [1] 4.18 µM | Potency [9] 5.26 µM | Potency [5] 16.6 µM | Potency [18] 0.526 µM | Potency [6] 10.5 µM | Potency [14] 14.8 µM | Potency [11] 2.96 µM | Potency [15] 11.8 µM | Potency [16] 5.9 µM | Potency [17] 2.09 µM

NCCc1ccc(O)c(O)c1
active: Potency [8] 7.43 µM | Potency [13] 20.9 µM | Potency [4] 8.33 µM | Potency [18] 23.5 µM | Potency [6] 8.33 µM | Potency [14] 20.9 µM | Potency [7] 23.5 µM | Potency [17] 23.5 µM

Cc1cc(Nc2nc(N[C@@H](C)c3ncc(F)cn3)ncc2Cl)n[nH]1
inactive: Potency [3]
active: Potency [1] 26.4 µM | Potency [19] 26.4 µM | Potency [5] 20.9 µM | Potency [14] 7.43 µM | Potency [11] 18.7 µM | Potency [7] 9.35 µM | Potency [12] 2.96 µM | Potency [16] 2.64 µM | Potency [17] 6.62 µM

S=C(NCc1ccc2c(c1)OCO2)N1CCN(c2ncnc3c2oc2ccccc23)CC1
inactive: Potency [6]
active: Potency [8] 1.21 µM | Potency [2] 4.81 µM | Potency [3] 42.9 µM | Potency [9] 3.82 µM | Potency [4] 2.7 µM | Potency [18] 0.605 µM | Potency [10] 4.29 µM | Potency [14] 9.59 µM | Potency [11] 2.41 µM | Potency [7] 12.1 µM | Potency [12] 2.41 µM | Potency [16] 0.96 µM | Potency [17] 0.96 µM

C#Cc1cccc(Nc2ncnc3cc(OCCOC)c(OCCOC)cc23)c1
active: Potency [8] 0.59 µM | Potency [2] 7.43 µM | Potency [9] 9.35 µM | Potency [18] 1.48 µM | Potency [6] 11.8 µM | Potency [10] 0.833 µM | Potency [14] 5.9 µM | Potency [7] 13.2 µM | Potency [12] 0.0833 µM
inactive: Potency [3]

O=c1[nH]c(-c2ccc(C(F)(F)F)cc2)nc2c1CSCC2
active: Potency [8] 7.43 µM | Potency [2] 18.7 µM | Potency [9] 18.7 µM | Potency [14] 5.26 µM | Potency [7] 18.7 µM
inactive: Potency [13] | Potency [18] | Potency [16]

COc1ccc(COc2cc3oc(=O)c4cc(C(C)O)ccc4c3cc2OC)cc1 (stereo not given)
active: Potency [8] 18.7 µM | Potency [13] 18.7 µM | Potency [2] 26.4 µM | Potency [9] 13.2 µM | Potency [5] 23.5 µM | Potency [18] 5.26 µM | Potency [6] 18.7 µM | Potency [14] 20.9 µM | Potency [11] 18.7 µM | Potency [15] 20.9 µM | Potency [7] 13.2 µM | Potency [16] 13.2 µM | Potency [17] 14.8 µM | Potency [20] 20.9 µM

C[C@]12CC[C@H](O)CC1=CC[C@@H]1[C@H]2CC[C@]2(C)C(c3cccnc3)=CC[C@H]12
inactive: Potency [1] | Potency [3] | Potency [19] | Potency [4] | Potency [5] | Potency [18] | Potency [6] | Potency [14] | Potency [7]
active: Potency [15] 1.82 µM | Potency [12] 3.23 µM | Potency [16] 3.23 µM | Potency [17] 8.12 µM

COc1ccc(-c2c(-c3ccc(O)cc3O)n[nH]c2C)cc1
active: Potency [8] 42.9 µM | Potency [2] 19.1 µM | Potency [19] 38.2 µM | Potency [11] 30.3 µM | Potency [17] 34 µM
inactive: Potency [3] | Potency [9] | Potency [5] | Potency [6] | viability [15] 137% | Potency [7]
